This note sets out measurements from PubChem BioAssay AID2284140 (EPA ToxCast).

The source made the active and inactive calls. Rule for the calls: active = hit-call score of the fitted dose curve at least 0.9, where 1 is the maximum; inactive = score below 0.9.

This assay concerns the target Tyrosine-protein kinase SYK (Homo sapiens) (UniProt P43405). As to the kind of experiment: ERF_FR_ENZ_hSYK: Eurofins (ERF) Enzymatic Radiometric [Km ATP] KinaseProfiler LeadHunter Assay for human Syk Tyrosine Kinase. Here is the method:
ERF_FR_ENZ_hSYK is a biochemical, single-readout assay that uses extracted gene-proteins in a cell-free assay. Measurements were taken 0.5 hour after chemical dosing in a 96-well plate. See Syk Human TK Kinase Enzymatic LANCE Assay [Km ATP], Cerep.ERF_FR_ENZ_hSYK is an assay component calculated from the ERF_FR_ENZ_hSYK assay. It is designed to measure enzyme activity using a type of enzyme reporter as detected by fluorescence intensity with LANCE technology.Data from the assay component ERF_FR_ENZ_hSYK was analyzed at the assay endpoint, ERF_FR_ENZ_hSYK, in the positive analysis fitting direction relative to DMSO as the negative control and baseline of activity. Using a type of enzyme reporter, loss-of-signal activity can be used to understand changes in enzymatic activity as they relate to gene SYK. To generalize the intended target to other relatable targets, this assay endpoint is annotated to the kinase intended target family, where the subfamily is spleen tyrosine kinase.
Syk (h) is incubated with 50 mM Tris pH 7.5, 0.1 mM EGTA, 0.1 mM Na3VO4, 0.1% […], 0.1 mg/ mL poly(Glu, Tyr) 4:1, 10 mM MgAcetate and [gamma-33P]-ATP (specific activity and concentration as required). The reaction is initiated by the addition of the Mg/ATP mix. After incubation for 40 minutes at room temperature, the reaction is stopped by the addition of phosphoric acid to a concentration of 0.5%. […]
For `O=C(/C=C/c1ccc(O)cc1)CC(=O)/C=C/c1ccc(O)cc1`, the call was inactive.
